Results taken from article PMC7862700, “An all-to-all approach to the identification of sequence-specific readers for epigenetic DNA modifications on cytosine”.

Legend:
Experiment in all cases: DAPPL (digital affinity profiling via proximity ligation, sequencing); 10 mM Tris-HCl pH 7.5, 50 mM NaCl, 1 mM DTT, 4% glycerol, room temperature, 30 min; GST-TFs on glutathione beads, 16-mer random dsDNA library, 0.1% formaldehyde crosslink after washing; high values mean tight binding
Conditions in all cases: protein: recombinant; tags: N-terminal GST; dsDNA, one strand shown
[1] = biological target: T1, FEV (Homo sapiens, UniProt Q99581 1-238)
T1 sequence: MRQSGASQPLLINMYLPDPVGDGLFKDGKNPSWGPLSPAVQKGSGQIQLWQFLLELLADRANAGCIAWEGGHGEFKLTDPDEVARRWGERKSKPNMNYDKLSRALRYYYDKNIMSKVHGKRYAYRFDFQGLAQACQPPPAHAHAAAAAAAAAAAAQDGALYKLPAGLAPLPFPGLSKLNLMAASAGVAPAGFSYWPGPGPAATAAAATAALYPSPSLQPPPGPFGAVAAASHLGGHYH
Procedure, shortened: (§1)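 The binding signal reported is, for every hexamer, its read frequency for a factor over its read frequency for the tag-only sample. Reads came from pools of yeast-expressed, GST-fused human transcription factors on glutathione beads, barcoded with DNA and mixed with that sample, which were incubated with 200 nmole of a random double-stranded 16-mer DNA library in Tris/NaCl/DTT/glycerol buffer at room temperature for 30 min. After washing, the pools were crosslinked with 0.1% formaldehyde, proximity-ligated with BsaI/T4 ligase for 1 h at 37 °C, PCR-amplified and sequenced on an Illumina NextSeq500.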

[2] = biological target: ETV5 (Homo sapiens, UniProt P41161 1-510)
Sequence of ETV5 (P41161 whole entry): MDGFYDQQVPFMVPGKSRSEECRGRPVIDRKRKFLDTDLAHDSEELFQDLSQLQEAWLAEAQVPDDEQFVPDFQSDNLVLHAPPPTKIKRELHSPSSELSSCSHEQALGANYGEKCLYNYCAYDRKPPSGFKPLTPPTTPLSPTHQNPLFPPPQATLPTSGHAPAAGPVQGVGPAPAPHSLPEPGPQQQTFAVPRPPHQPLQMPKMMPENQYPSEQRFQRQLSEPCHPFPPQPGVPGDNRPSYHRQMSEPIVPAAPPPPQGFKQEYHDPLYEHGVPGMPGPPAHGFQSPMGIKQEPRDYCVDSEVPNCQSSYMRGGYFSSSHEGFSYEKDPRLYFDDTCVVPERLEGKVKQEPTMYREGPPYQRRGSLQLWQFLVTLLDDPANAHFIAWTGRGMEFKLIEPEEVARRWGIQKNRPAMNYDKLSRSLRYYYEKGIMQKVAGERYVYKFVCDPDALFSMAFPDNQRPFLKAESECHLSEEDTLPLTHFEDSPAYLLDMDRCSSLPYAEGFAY
Procedure, shortened: as §1

[3] = biological target: T2, SPIC (Homo sapiens, UniProt Q8N5J4 1-248)
T2 sequence: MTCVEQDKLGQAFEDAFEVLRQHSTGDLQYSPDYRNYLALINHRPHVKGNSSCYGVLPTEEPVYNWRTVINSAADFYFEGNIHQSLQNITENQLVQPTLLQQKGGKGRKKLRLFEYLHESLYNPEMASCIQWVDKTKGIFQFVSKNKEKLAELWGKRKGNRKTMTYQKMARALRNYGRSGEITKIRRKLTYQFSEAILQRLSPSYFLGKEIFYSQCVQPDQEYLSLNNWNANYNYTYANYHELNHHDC
Procedure, shortened: as §1

[4] = biological target: ELF4 (Homo sapiens, UniProt Q99607 1-663)
Sequence of ELF4 (Q99607 whole entry): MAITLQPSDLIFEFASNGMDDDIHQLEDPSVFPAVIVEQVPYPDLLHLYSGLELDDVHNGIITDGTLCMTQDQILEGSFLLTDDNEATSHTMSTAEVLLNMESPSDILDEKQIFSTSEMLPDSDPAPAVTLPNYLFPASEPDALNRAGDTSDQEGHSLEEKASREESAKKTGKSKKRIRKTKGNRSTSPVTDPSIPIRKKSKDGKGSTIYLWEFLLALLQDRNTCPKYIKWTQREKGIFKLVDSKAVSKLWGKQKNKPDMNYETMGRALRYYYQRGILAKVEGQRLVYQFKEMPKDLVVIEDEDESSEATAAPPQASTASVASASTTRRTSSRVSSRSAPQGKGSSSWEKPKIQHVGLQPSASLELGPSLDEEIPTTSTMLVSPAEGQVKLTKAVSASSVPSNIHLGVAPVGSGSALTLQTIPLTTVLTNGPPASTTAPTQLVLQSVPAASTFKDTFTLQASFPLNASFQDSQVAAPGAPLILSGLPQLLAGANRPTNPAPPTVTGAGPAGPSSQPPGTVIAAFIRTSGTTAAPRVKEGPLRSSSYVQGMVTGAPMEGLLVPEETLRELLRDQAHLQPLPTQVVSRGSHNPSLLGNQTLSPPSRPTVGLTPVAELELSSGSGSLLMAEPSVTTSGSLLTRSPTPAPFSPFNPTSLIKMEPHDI
Procedure, shortened: as §1

[5] = biological target: T3, ELK4 (Homo sapiens, UniProt P28324-2 1-405)
T3 sequence: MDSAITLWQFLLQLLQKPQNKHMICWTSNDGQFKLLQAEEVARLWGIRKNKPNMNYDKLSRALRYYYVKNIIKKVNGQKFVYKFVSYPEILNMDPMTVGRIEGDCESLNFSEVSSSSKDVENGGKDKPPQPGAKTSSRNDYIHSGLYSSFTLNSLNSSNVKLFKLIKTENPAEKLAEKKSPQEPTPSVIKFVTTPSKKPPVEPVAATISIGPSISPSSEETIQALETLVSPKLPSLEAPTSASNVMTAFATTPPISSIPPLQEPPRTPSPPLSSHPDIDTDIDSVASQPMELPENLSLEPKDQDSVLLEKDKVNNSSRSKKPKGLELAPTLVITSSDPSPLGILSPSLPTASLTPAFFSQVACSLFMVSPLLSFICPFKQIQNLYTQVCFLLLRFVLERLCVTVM
Procedure, shortened: as §1

[6] = biological target: T4, ETV2 (Homo sapiens, UniProt O00321 1-342)
T4 sequence: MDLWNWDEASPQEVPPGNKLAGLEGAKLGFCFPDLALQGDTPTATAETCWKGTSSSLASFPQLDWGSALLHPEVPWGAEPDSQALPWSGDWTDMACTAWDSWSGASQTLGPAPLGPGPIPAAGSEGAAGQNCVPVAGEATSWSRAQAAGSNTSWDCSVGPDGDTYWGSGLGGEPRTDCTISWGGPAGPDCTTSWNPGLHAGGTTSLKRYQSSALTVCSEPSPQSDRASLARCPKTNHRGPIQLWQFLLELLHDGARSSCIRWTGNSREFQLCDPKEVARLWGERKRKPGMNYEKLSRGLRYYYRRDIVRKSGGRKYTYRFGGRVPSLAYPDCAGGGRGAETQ
Procedure, shortened: as §1

[7] = biological target: T5, ELF3 (Homo sapiens, UniProt P78545 1-371)
T5 sequence: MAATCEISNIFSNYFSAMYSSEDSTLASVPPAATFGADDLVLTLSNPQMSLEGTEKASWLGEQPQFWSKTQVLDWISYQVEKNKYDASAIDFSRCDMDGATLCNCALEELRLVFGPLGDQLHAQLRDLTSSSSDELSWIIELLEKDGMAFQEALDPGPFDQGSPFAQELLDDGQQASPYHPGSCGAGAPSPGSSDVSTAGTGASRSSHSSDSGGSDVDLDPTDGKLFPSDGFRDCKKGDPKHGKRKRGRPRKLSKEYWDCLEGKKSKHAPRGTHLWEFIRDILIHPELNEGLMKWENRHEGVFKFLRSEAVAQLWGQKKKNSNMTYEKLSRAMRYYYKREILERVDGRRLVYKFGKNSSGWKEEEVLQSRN
Procedure, shortened: as §1

[8] = biological target: ETV1 (Homo sapiens, UniProt P50549 1-477)
Sequence of ETV1 (P50549 whole entry): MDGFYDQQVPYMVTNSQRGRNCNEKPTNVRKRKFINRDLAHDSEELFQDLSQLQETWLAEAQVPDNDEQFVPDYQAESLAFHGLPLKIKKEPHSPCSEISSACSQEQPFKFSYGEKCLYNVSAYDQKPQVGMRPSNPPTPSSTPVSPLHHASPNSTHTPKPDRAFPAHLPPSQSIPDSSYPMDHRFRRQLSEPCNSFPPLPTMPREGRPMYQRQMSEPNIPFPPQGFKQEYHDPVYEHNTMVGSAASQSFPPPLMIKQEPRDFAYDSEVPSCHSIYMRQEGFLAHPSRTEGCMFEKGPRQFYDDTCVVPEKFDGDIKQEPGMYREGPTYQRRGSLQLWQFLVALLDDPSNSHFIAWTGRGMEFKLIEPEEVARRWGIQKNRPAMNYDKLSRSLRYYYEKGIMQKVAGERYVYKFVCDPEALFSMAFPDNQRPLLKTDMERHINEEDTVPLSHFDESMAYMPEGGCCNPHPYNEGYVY
Procedure, shortened: as §1

[9] = biological target: T6, ERF (Homo sapiens, UniProt P50548 1-548)
T6 sequence: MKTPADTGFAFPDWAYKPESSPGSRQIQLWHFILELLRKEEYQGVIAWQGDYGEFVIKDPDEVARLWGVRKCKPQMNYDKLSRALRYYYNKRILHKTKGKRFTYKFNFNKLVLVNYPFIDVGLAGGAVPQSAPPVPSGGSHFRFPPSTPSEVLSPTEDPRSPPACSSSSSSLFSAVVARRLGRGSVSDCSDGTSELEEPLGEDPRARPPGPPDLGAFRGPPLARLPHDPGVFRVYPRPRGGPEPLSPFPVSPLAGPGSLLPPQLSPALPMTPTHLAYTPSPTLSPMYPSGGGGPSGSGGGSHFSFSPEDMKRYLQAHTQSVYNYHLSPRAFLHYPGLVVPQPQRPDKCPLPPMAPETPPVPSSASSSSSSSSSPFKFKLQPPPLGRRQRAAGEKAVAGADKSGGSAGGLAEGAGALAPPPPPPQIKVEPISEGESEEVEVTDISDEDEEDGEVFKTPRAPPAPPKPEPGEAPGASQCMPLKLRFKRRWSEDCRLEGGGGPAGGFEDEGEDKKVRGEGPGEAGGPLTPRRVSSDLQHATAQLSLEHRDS
Procedure, shortened: as §1

[10] = biological target: T7, ETV3L (Homo sapiens, UniProt Q6ZN32 1-361)
T7 sequence: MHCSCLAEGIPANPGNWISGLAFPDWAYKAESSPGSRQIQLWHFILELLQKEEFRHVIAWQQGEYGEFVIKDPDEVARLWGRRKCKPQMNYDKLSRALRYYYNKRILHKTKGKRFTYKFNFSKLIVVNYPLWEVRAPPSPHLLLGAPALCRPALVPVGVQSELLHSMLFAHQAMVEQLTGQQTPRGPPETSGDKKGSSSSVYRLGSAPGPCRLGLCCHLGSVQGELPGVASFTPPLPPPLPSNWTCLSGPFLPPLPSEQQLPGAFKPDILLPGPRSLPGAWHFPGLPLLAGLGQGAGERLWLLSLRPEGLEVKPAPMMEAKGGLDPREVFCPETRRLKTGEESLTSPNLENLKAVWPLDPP
Procedure, shortened: as §1

[11] = biological target: T8, ETS2 (Homo sapiens, UniProt P15036 1-469)
T8 sequence: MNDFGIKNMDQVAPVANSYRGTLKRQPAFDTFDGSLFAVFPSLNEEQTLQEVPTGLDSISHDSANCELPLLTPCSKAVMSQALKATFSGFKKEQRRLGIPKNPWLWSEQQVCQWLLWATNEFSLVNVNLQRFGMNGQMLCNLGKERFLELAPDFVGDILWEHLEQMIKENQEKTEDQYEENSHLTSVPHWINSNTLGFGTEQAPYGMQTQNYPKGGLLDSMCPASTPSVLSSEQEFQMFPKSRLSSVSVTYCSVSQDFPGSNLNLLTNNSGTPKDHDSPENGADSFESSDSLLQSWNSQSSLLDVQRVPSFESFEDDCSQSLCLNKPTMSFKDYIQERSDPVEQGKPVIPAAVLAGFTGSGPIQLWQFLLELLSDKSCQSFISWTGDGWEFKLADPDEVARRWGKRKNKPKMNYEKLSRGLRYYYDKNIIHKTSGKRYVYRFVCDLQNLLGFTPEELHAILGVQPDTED
Procedure, shortened: as §1

[12] = biological target: T9, SPDEF (Homo sapiens, UniProt O95238 1-335)
T9 sequence: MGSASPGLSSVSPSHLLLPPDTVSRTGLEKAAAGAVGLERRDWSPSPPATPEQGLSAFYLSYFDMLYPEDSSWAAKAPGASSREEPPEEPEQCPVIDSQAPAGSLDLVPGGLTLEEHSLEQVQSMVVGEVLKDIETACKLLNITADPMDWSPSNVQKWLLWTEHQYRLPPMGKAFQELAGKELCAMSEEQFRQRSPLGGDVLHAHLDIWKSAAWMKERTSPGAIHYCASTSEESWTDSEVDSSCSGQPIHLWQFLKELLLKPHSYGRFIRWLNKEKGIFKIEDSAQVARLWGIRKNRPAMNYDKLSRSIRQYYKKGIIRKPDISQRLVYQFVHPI
Procedure, shortened: as §1

[13] = biological target: T10, ETV7 (Homo sapiens, UniProt Q9Y603 1-341)
T10 sequence: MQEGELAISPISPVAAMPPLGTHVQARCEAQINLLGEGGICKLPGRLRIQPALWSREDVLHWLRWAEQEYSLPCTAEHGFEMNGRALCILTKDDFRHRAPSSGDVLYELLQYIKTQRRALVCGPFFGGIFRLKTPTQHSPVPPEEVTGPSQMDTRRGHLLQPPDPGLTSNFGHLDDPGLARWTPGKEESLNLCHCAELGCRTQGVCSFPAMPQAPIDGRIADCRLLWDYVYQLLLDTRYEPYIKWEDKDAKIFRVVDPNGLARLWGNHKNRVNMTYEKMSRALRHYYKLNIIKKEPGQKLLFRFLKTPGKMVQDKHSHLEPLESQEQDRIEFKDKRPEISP
Procedure, shortened: as §1

[14] = biological target: T11, ELF5 (Homo sapiens, UniProt Q9UKW6-2 1-255)
T11 sequence: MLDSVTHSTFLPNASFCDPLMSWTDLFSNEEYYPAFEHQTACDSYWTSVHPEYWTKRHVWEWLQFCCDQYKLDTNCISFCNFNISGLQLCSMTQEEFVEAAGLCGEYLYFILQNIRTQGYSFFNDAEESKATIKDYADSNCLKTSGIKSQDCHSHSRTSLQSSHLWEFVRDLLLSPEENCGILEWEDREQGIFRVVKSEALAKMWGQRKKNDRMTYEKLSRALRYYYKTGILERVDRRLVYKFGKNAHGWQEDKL
Procedure, shortened: as §1

[15] = biological target: T12, ETV3 (Homo sapiens, UniProt P41162-2 1-143)
T12 sequence: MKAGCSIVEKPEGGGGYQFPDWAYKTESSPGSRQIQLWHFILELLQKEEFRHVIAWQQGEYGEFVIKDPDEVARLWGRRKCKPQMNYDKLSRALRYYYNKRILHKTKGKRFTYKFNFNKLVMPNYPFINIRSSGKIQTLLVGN
Procedure, shortened: as §1

[16] = biological target: ETV6 (Homo sapiens, UniProt P41212 1-452)
Sequence of ETV6 (P41212 whole entry): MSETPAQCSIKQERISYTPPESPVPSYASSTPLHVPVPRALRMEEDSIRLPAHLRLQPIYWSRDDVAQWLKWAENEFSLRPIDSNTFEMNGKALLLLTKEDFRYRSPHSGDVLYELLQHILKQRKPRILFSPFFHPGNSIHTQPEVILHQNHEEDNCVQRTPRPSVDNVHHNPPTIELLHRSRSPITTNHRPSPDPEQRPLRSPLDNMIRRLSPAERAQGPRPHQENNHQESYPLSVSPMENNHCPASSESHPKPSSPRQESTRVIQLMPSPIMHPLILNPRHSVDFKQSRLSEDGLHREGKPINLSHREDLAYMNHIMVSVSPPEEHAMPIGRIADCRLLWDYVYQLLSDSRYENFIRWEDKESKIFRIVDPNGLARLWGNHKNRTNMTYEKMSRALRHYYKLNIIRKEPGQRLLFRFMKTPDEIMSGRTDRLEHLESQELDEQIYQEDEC
Procedure, shortened: as §1

Row | Sequence | binding signal [1] | binding signal [2] | binding signal [3] | binding signal [4] | binding signal [5] | binding signal [6] | binding signal [7] | binding signal [8] | binding signal [9] | binding signal [10] | binding signal [11] | binding signal [12] | binding signal [13] | binding signal [14] | binding signal [15] | binding signal [16]
1 | CCCACA | 1.17 fold enrichment (6-mer frequency, TF over GST control) | 1.14 fold enrichment (6-mer frequency, TF over GST control) | 1.2 fold enrichment (6-mer frequency, TF over GST control) | 1.15 fold enrichment (6-mer frequency, TF over GST control) | 1.1 fold enrichment (6-mer frequency, TF over GST control) | 1.1 fold enrichment (6-mer frequency, TF over GST control) | 1.14 fold enrichment (6-mer frequency, TF over GST control) | 1.07 fold enrichment (6-mer frequency, TF over GST control) | 1.12 fold enrichment (6-mer frequency, TF over GST control) | 1.1 fold enrichment (6-mer frequency, TF over GST control) | 1.13 fold enrichment (6-mer frequency, TF over GST control) | 1.22 fold enrichment (6-mer frequency, TF over GST control) | 1.05 fold enrichment (6-mer frequency, TF over GST control) | 1.13 fold enrichment (6-mer frequency, TF over GST control) | 1.1 fold enrichment (6-mer frequency, TF over GST control) | 1.14 fold enrichment (6-mer frequency, TF over GST control)
2 | TGCATG | 1.04 fold enrichment (6-mer frequency, TF over GST control) | 1.15 fold enrichment (6-mer frequency, TF over GST control) | 1.27 fold enrichment (6-mer frequency, TF over GST control) | 1.08 fold enrichment (6-mer frequency, TF over GST control) | 1.05 fold enrichment (6-mer frequency, TF over GST control) | 1.08 fold enrichment (6-mer frequency, TF over GST control) | 1.02 fold enrichment (6-mer frequency, TF over GST control) | 1.06 fold enrichment (6-mer frequency, TF over GST control) | 1.06 fold enrichment (6-mer frequency, TF over GST control) | 1.27 fold enrichment (6-mer frequency, TF over GST control) | 1.06 fold enrichment (6-mer frequency, TF over GST control) | 1.06 fold enrichment (6-mer frequency, TF over GST control) | 1.06 fold enrichment (6-mer frequency, TF over GST control) | 1.01 fold enrichment (6-mer frequency, TF over GST control) | 1.1 fold enrichment (6-mer frequency, TF over GST control) | 1.08 fold enrichment (6-mer frequency, TF over GST control)
